Experimental findings from PubChem BioAssay AID1210 (NMMLSC, 2008) are described below.

Values without a mark were called inactive. Activity calls are given as the source filed them.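 Rule for the calls: active = blocks over 70% of labeled estradiol binding at 10 µM, or over a set limit at 100 nM; inactive = the rest.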

The inhibition is the share of the control response that was lost under treatment.

Chain of Estrogen receptor beta (Homo sapiens) (Q92731 whole entry, looked up): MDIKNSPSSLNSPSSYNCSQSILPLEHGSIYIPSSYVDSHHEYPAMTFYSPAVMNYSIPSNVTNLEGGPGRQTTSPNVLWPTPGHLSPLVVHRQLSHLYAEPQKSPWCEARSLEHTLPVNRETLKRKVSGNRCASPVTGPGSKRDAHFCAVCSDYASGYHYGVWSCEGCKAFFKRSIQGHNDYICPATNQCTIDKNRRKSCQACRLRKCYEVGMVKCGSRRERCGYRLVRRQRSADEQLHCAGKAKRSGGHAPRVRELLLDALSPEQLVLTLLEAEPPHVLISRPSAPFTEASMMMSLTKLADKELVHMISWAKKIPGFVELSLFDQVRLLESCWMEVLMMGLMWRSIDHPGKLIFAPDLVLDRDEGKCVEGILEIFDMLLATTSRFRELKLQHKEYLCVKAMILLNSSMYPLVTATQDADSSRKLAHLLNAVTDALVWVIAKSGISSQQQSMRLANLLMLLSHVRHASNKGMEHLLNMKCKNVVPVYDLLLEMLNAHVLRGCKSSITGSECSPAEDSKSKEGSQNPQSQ

The test concerns the target Estrogen receptor beta (Homo sapiens) (UniProt Q92731). The experiment in a line: ERbeta ligand binders by competition, primary screen, cell-based, Cos7 ERbeta-GFP, flow cytometry (AID 1210).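 Note: 0% = DMSO vehicle wells and 100% = complete loss of labeled estradiol signal.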 The conditions noted are these: fluorescent estrogen binding, at 10 µM, stronger effect = higher value. (In general: Flow cytometry measures light scatter and fluorescence of single cells or particles in a stream.)
For the compound `O=C(Cc1ccc(S(=O)(=O)N2CCOCC2)s1)Nc1nc2c(s1)CCCC2`, the inhibition was 18%.
Turning to `COc1ccc2c(c1)c(=O)oc1cc3oc(C)c(C)c3cc12`, the inhibition is 24%.
For the compound `Cc1noc(C)c1CSCC(=O)OCC(=O)Nc1sccc1C#N`, the inhibition is 5%.
On to `CCCNC(=O)c1ccc2c(c1)C1C3CCC(C3)C1C(c1ccccc1)N2` (stereo not drawn), for which the inhibition was 54%.
For `N#Cc1c2c(c(=O)n3c1[nH]c1ccccc13)CCCC2`, the inhibition is 13%.
The same measure for `CCOc1cc2c(c([N+](=O)[O-])c1)NC(c1ccc(Br)cc1)C1CC=CC21` (stereo not drawn): 7%; for `CCCCOC(=O)c1c(C)oc2ccc(NS(=O)(=O)c3ccc4c5c(cccc35)C(=O)N4)cc12`: 43%; for `CC(=O)OC1CC2(C)C(=O)CCC2C2CCc3cc(O)ccc3C12` (stereo not drawn): 95% (active).
The same measure for `COc1ccccc1C(=O)Nc1nc(-c2cccs2)c(NC(C)=O)s1`: 40%; for `CCOc1ccc(NS(=O)(=O)c2ccc3c(c2)[C@H]2C=CC[C@H]2[C@@H](c2cccc([N+](=O)[O-])c2)N3)cc1`: 0%.
For the compound `Cc1ccc(-c2nn3c(C)nnc3s2)cc1NC(=O)COc1ccc(Cl)cc1`, the inhibition was 24%.
With `C=C1c2ccc(OC)cc2NC(=O)N1c1ccccc1`, the inhibition is 15%.
Regarding `Nc1ccc(-c2nc3ccc([N+](=O)[O-])cc3[nH]2)cc1`, the inhibition is 61%.
Take `CCC1=NN2C(=N)/C(=C\c3ccc(SCc4ccco4)o3)C(=O)N=C2S1`: the inhibition is 35%.
In the case of `CC1(C)C=C(c2ccc(O)cc2)CC(C)(C)N1`, the inhibition is 43%.
Consider `CC(C)C1CC(CCNCc2ccc3c(c2)OCO3)(c2ccccc2)CCO1` (stereo not drawn), for which the inhibition is 45%.
As for `CCCCCCc1cc2c3c(c(=O)oc2cc1OCC(N)=O)CCC3`, the inhibition is 12%.
The same measure for `O=c1oc2cc(O)ccc2c2c1CCCC2`: 12%; for `Cc1ccc2c(c1C)NC(C(=O)O)C1CC=CC21` (stereo not drawn): 3%.
To `O=C(O)COc1cc2oc(=O)c3c(c2cc1Cl)CCCC3` belongs 11%; to `CC1(C)Cc2[nH]c(=O)c(C(=O)O)cc2CO1`, 43%; to `CCCC1Nc2ccc(C(=O)O)cc2C2C=CCC12` (stereo not drawn), 44%.
Take `CC1(C)CC(=O)c2cn(-c3ccc(Cl)cc3)c(=N)c(C#N)c2C1`: the inhibition is 12%.
Regarding `Oc1ccc2c(c1)c1c3n2CCNC3CCC1` (stereo not drawn), the inhibition is 25%.
To `COc1ccc(C2Nc3ccccc3C(=O)N2c2ccccc2)cc1CSc1ccccn1` (stereo not drawn) belongs 60%.
Regarding `COc1ccc(OC)c(NC(=O)c2cc(-c3ccc(C)cc3O)n[nH]2)c1`, the inhibition was 19%.
To `CCOC(=O)c1ccc2c(c1)C1C=CCC1C(c1cccc([N+](=O)[O-])c1)N2` (stereo not drawn) belongs 6%; to `Cc1sc2ncnc(NCc3ccco3)c2c1C`, 39%; to `CCc1cc2c3c(c(=O)oc2cc1OCC(=O)OC)CCCC3`, 15%.
For `CCOc1cc2c(c([N+](=O)[O-])c1)NC(c1ccc(Cl)cc1)C1CC=CC21` (stereo not drawn), the inhibition was 16%.
The same measure for `O=C(O)c1ccc(Cl)c2c1C1C=CCC1C(c1ccccn1)N2` (stereo not drawn): 28%; for `Nc1nc(-c2ccc3c(c2)NC(=O)CO3)cs1`: 70%; for `COc1ccc(N2C(=O)c3ccccc3NC2c2ccc(OC)c(CSc3ccccn3)c2)cc1` (stereo not drawn): 36%.
Turning to `CCC(Oc1ccc2c3c(c(=O)oc2c1C)CCC3)C(=O)OC` (stereo not drawn), the inhibition was 15%.
`CC(=O)Oc1ccc(C2Nc3c(C(=O)O)ccc([N+](=O)[O-])c3C3C=CCC32)cc1` (stereo not drawn): the inhibition is 56%.
In the case of `O=C(COC(=O)C1CC2C=CC1C2)NCc1ccco1` (stereo not drawn), the inhibition was 25%.
As to `CN(/N=C/c1cccnc1)c1cnn(-c2ccc(F)c(Cl)c2)c(=O)c1Cl`, the inhibition was 20%.
Regarding `COc1ccc2c(c1)c1c3n2CCNC3CCC1` (stereo not drawn), the inhibition was 18%.
